Molecules are shown by their SMILES. In all, about 86,000 compounds went through this assay and about 1,100 (1.3%) were called active.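 How the source made its calls: active means compounds whose percent inhibition of the receptor-coactivator binding signal exceeds about 50% in the single-dose screen (limit read from the data); inactive means the rest.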 Many of the other results were omitted from the sample, so actives are more common in it than they were.

Estrogen receptor beta (Homo sapiens), sequence (Q92731 whole entry, looked up, the tested form may be a part): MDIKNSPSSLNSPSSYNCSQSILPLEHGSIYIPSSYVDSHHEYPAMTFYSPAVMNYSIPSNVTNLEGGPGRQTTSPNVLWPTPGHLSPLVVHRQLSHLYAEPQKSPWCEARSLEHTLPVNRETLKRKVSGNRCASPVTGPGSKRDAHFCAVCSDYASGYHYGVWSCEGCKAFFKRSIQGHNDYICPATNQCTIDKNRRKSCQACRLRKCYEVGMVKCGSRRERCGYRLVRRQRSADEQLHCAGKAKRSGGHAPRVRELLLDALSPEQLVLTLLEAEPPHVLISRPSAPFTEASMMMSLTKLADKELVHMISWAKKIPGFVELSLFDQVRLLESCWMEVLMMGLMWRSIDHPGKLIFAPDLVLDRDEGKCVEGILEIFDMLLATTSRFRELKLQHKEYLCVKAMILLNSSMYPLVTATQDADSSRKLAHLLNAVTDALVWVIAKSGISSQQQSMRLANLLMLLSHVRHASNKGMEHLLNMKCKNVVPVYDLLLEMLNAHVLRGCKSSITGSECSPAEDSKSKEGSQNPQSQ

The experiment concerns the target Estrogen receptor beta (Homo sapiens) (UniProt Q92731). The experiment can be described thus: inhibitors of ERβ-SRC1 coactivator interaction, primary screen, biochemical, TR-FRET, ERβ LBD, SRC-1 peptide (AID 633).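 Further: 0% = receptor plus peptide wells without compound and 100% = peptide-only wells.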 As to conditions: TR-FRET ER-beta LBD / SRC1-Cy5 peptide binding; at 25.6 µM; stronger effect = higher value; receptor agonist-loaded with 1 µM estradiol. In general terms: TR-FRET usually uses a lanthanide donor and a delayed reading to cut background.
A word on the inhibition: it is the drop in the measured response relative to a control, in per cent. For `CC1CN(S(=O)(=O)c2ccccc2)C(C)CN1S(=O)(=O)c1ccccc1` (configuration not stated), the inhibition is 1.26% (inactive).
The figure for `CC(=O)C1=C(C)NC(=O)NC1c1cc(Br)ccc1OCC#N` (configuration not stated) is -0.75% (inactive); for `COC(=O)c1cnn2c(C(F)(F)F)cc(-c3ccco3)nc12` it is 58.5% (active); for `COc1cccc(-n2c(Cc3cc(=O)[nH]c(=O)[nH]3)nnc2SCC(=O)Nc2ccccc2)c1` it is -4.83% (inactive).
Take `Cn1c(C(=O)OC(C(=O)NC2CCCCC2)c2ccccn2)cc2sccc21` (configuration not stated): the inhibition is -0.81% (inactive).
`COc1ccc(-c2n[nH]c(C)c2-c2ccc(OC)c(OC)c2)c(O)c1`: the inhibition was 3.54% (inactive).
The figure for `CCOC(=O)N1CCN(C(=O)CSc2ccc(Cl)cc2)CC1` is -0.13% (inactive); for `COc1ccc(NC(=O)CCN2CCCC2)c(OC)c1` it is -0.42% (inactive); for `O=C(NCCOc1ccccc1)c1ccccc1` it is 7.95% (inactive).
As to `C=CCNC(=O)CSc1nc2sc(C)c(C)c2c(=O)[nH]1`, the inhibition is 6.38% (inactive).
Turning to `CCOCN(C(=O)Cn1c(C(C)O)nc2ccccc21)c1c(C)cccc1CC` (configuration not stated), the inhibition is -15.2% (inactive).
The figure for `CCSc1ccccc1C(=O)NCc1ccc(OC)cc1` is 15.2% (inactive); for `COc1ccc(-c2noc(-c3ccc(C)cc3)n2)cc1` it is -3.86% (inactive); for `O=C(CSC1=Nc2ccccc2C2=NC(CC(=O)NCc3ccco3)C(=O)N12)NCc1ccco1` (configuration not stated) it is 16.1% (inactive).
The figure for `CCOC(=O)c1ccccc1NS(=O)(=O)c1ccc(OC)cc1` is -1.65% (inactive); for `CC1(N2CCOCC2)CC2(O)C(=[N+]1[O-])CCc1nonc12` (configuration not stated) it is 58.1% (active).
With `Cc1cccc(-c2noc(-c3ccc(F)cc3)n2)c1` the figure was -10.2% (inactive); with `CC(C)n1c(-c2cccs2)nc2ccccc21`, -10.4% (inactive); with `O=C(CN(c1ccccc1)S(=O)(=O)c1ccc(Cl)cc1)Nc1ccccc1C(=O)N1CCCC1`, -2.12% (inactive).
Turning to `c1ccc2c(-c3nn4nnnc4c4ccccc34)cccc2c1`, the inhibition was -6.58% (inactive).
Take `CC(C)CCSc1ncnc2c1oc1nc3c(cc12)COC(C)(C)C3`: the inhibition was 54.5% [fluorescence artefact?] (active).
The figure for `CCCn1c(C(Cc2ccccc2)NC(=O)COC)nc2ccccc21` (configuration not stated) is 46.8% (inactive).
The figure for `Cn1ccs/c1=N\S(=O)(=O)c1ccc(C(C)(C)C)cc1` is 0.33% (inactive); for `COc1ccc(C)cc1S(=O)(=O)Nc1cccc(Cl)c1Cl` it is -12.3% (inactive).
With `CCOc1cc2[nH]c(=S)n(CCN3CCCCC3C)c(=O)c2cc1OCC` (configuration not stated) the figure was -0.24% (inactive).
With `COc1cccc2cc(C(=O)N3CCN(C(=O)c4ccccc4)CC3)c(=O)oc12`, the inhibition is -4.03% (inactive).
Consider `C=CCn1c(CC(=O)Nc2cccc(OC)c2)nnc1SCC(=O)NC1CCCCC1`, for which the inhibition was -1.41% (inactive).
With `Cc1ccc(OCC(=O)Nc2ccc(-c3nnc(-c4ccco4)o3)cc2)cc1` the figure was 63.5% [fluorescence artefact?] (active); with `COc1ccccc1NC(=O)C1CCCN(c2cc(C)nc3ncnn23)C1` (configuration not stated), -2.37% (inactive); with `COc1ccc(C2C(C(C)=O)=C(O)C(=O)N2Cc2cccnc2)cc1` (configuration not stated), -18.2% (inactive).
For `O=C(COC(=O)CCC(=O)c1cccs1)NCc1ccco1`, the inhibition was 51.1% [fluorescence artefact?] (active).
The figure for `Cc1cc2c(c(=O)n1Cc1ccco1)C(c1ccccc1)C(C#N)=C(N)O2` (configuration not stated) is -16.4% (inactive); for `COC(=O)c1cc(NC(=O)C2C3C=CC(C3)C2C(=O)O)cc(C(=O)OC)c1` (configuration not stated) it is -3.6% (inactive); for `COc1ccc(S(=O)(=O)N/N=C\c2ccc(OC)c(COc3ccc(C)cc3[N+](=O)[O-])c2)cc1` it is 27.5% (inactive).
The figure for `Oc1c(C(c2ccccn2)N2CCOCC2)ccc2cccnc12` (configuration not stated) is 78.2% [fluorescence artefact?] (active).
The figure for `Cc1ccc(S(=O)(=O)NCc2cn3ccsc3n2)c(C)c1` is 0.6% (inactive); for `CCOC(=O)c1ccc(COC(=O)CCc2nc(-c3ccccc3)c(-c3ccccc3)o2)cc1` it is 1.8% (inactive).
Consider `CCCc1ccc(-c2csc(NC(=O)Cc3cccs3)n2)cc1`, for which the inhibition is 11.4% (inactive).
With `CCOC(=O)c1sc(NC(=O)c2ccncc2)nc1C` the figure was -4.81% (inactive).
With `COc1ccc(Nc2oc(-c3ccccc3Cl)nc2C#N)cc1` the figure was 76.6% [fluorescence artefact?] (active); with `O=C(CN1CCCCCC1)N1c2ccccc2Sc2ccc(C(F)(F)F)cc21`, -7.5% (inactive); with `O=C(CSc1nnnn1-c1ccccc1)NCc1ccco1`, 17.8% (inactive).
With `CCCn1c(=O)c2ccccc2n2c(SCC(=O)/C(C#N)=C(\C)N)nnc12` the figure was 50.4% [fluorescence artefact?] (active); with `COCCOCCn1cnc2ccccc21`, -1.14% (inactive).
`O=C(NCc1cccnc1)Nc1ccccc1F`: the inhibition is -19.3% (inactive).
As for `O=C(CCC(=O)c1cccs1)NCc1ccccc1`, the inhibition was 12.1% (inactive).
With `O=C(CCCn1c(SCC(=O)c2ccccc2)nc2ccccc2c1=O)NCC1CCCO1` (configuration not stated), the inhibition was -2.4% (inactive).
With `CCOc1ccc(-c2nnc(-c3ccco3)o2)cc1` the figure was -5.81% (inactive); with `CCOc1cc(N2CCOCC2)c(OCC)cc1NC(=O)COC(=O)[C@H](Cc1c[nH]c2ccccc12)NC(C)=O`, -5.51% (inactive); with `COCCCn1c(Cc2csc(Nc3cccc(Cl)c3)n2)nnc1SCC(=O)OC1CCCCC1`, 77.5% (active).
In the case of `CS(=O)(=O)c1ccc2c(c1)SC1=NC(=O)/C(=C/c3ccco3)C(=N)N12`, the inhibition was 79% [fluorescence artefact?] (active).
As for `CCCCNC(=O)c1c[nH]c2ccc(S(=O)(=O)Nc3ccc(OCC)cc3)cc2c1=O`, the inhibition was 29.9% (inactive).
In the case of `COC(=O)CSc1snnc1-c1ccc(Cl)c(Cl)c1`, the inhibition is -8.59% (inactive).
The figure for `O=C(COc1ccccc1)Nc1nonc1NC(=O)COc1ccccc1` is 4.67% (inactive).
With `Cc1ccc(-n2c(SCC(=O)NCc3ccc4c(c3)OCO4)nnc2-c2cccnc2)c(C)c1` the figure was -8.68% (inactive); with `CCCCNC(=O)C1(c2ccc(OC)cc2)CCOCC1`, 39.7% (inactive); with `COc1ccc2[nH]cc(/C=C(/C#N)S(=O)(=O)c3ccccc3)c2c1`, 54.7% [fluorescence artefact?] (active).

The values are drawn from PubChem BioAssay AID633 (Emory University Molecular Libraries Screening Center, 2007).
